The record followed here is the supplement of paper PMC6555819.

Common to all, as to test: PBM binding z-score (relative to random genomic background probes); higher = stronger binding; sequences stand for … in GC…GCGATTGACAGCGTAGAATGAAGG
Test [1] has as its system FXR:RXRa (NR concentration 270 nM, RXRa partner concentration 90 nM). The method, boiled down: (§1)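 Custom Agilent 4×180K protein-binding microarrays carried double-stranded probes. Their 34-nt variable regions held direct-repeat seeds, single-nucleotide variants, half-site ablations and random human genomic background sequences. Arrays were incubated 1 h with ligand-free nuclear receptor dimers in PBS pH 7.4, 2% milk, 0.02% Triton X-100, 1 mM DTT, 0.2 mg/mL BSA and 0.4 mg/ml salmon testes DNA. Antibodies against each partner (one per run) detected binding, and scanned fluorescence was regression-normalized. Binding z-scores use random background probes as reference.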

Test [2] concerns LXRa:RXRa (NR concentration 270 nM, RXRa partner concentration 90 nM). The method, boiled down: as §1
In test [3] the test system is LXRa homodimer (NR concentration 270 nM). The method, boiled down: as §1
The test system of test [4] is LXRb:RXRa (NR concentration 270 nM, RXRa partner concentration 90 nM). The method, boiled down:
as §1

Test [5] relates to LXRb homodimer (NR concentration 270 nM). The method, boiled down:
as §1

Test [6] concerns PPARa:RXRa (NR concentration 270 nM, RXRa partner concentration 90 nM). The method, boiled down: as §1
Test [7] has as its system PPARg:RXRa (NR concentration 180 nM, RXRa partner concentration 90 nM). The method, boiled down: as §1
In test [8] the test system is PPARg:RXRa 270nM:90nM, anti-RXR (NR concentration 270 nM, RXRa partner concentration 90 nM). The method, boiled down: as §1
The subject of test [9] is PPARg:RXRa 30nM:10nM, anti-RXR (NR concentration 30 nM, RXRa partner concentration 10 nM). The method, boiled down:
as §1

Test [10] relates to PPARg:RXRa 90nM:30nM, anti-RXR (NR concentration 90 nM, RXRa partner concentration 30 nM). The method, boiled down:
as §1

The subject of test [11] is PPARg:RXRa DBDmut IVT, anti-RXR (DBD mutation: RXRa K156A/R161A, NR concentration 270 nM, RXRa partner concentration 90 nM). The method, boiled down: as §1
Test [12] deals with PPARg:RXRa IVT, anti-PPARg (NR concentration 270 nM, RXRa partner concentration 90 nM). The method, boiled down: as §1
For test [13], the system named is PPARg DBDmut:RXRa IVT, anti-PPARg (DBD mutation: PPARg1 K132A/R137A, NR concentration 270 nM, RXRa partner concentration 90 nM). The method, boiled down:
as §1

For test [14], the system named is PPARg DBDmut IVT, anti-PPARg (DBD mutation: PPARg1 K132A/R137A, NR concentration 270 nM). The method, boiled down: as §1
Test [15] concerns PPARg homodimer (NR concentration 180 nM). The method, boiled down:
as §1

For test [16], the system named is PXR:RXRa (NR concentration 270 nM, RXRa partner concentration 90 nM). The method, boiled down: as §1
The subject of test [17] is PXR homodimer (NR concentration 270 nM). The method, boiled down:
as §1

Test [18] concerns RARa:RXR (NR concentration 270 nM, RXRa partner concentration 90 nM). The method, boiled down:
as §1

Test [19] has as its system RARa homodimer (NR concentration 270 nM). The method, boiled down:
as §1

Test [20] deals with RARb:RXRa (NR concentration 270 nM, RXRa partner concentration 90 nM). The method, boiled down: as §1

Regarding CATTACGGGTCACTGACAGGTTATAGCATTTGGA, the PBM binding z-score stood at 5.82 in test [1]; 5.1 in test [2]; 1.52 in [3]; 4.09 in test [4]; 0.756 in test [5]; 5.54 in test [6]. Also, the PBM binding z-score in [7] stood at 5.78; in test [8] it was 5.45; in test [9], 2.2; in [10], 4.33; in test [11], 4.59; in [12] it was 5.02. Also, the PBM binding z-score came to 2.13 in test [13]; 1.77 in [14]; 2.69 in test [15]; 3.95 in test [16]; 0.249 in [17]; 4.95 in test [18]. Moreover, the PBM binding z-score in test [19] stood at 1.33; in test [20], 4.05.

Turning to ATATGTAGGTTATCGGGTAATTCAGTTTGCGCAT, the PBM binding z-score in test [1] stood at 0.917; in test [2], 1.31; in test [3], 1.01; in test [4] it was 1.33; in [5] it was 0.955; in test [6] it was 3.5. The PBM binding z-score was 5.49 in test [7]; 5.19 in test [8]; 2.91 in [9]; 4.5 in test [10]; 7.14 in test [11]; 7.39 in test [12]. Also, the PBM binding z-score was found to be 1.87 in test [13]; 2.29 in [14]; 2.19 in test [15]; 1.23 in [16]; 1.15 in test [17]; 1.11 in test [18]. Besides, the PBM binding z-score in test [19] turned out to be 1.97; in test [20], 1.02.

On to CAAACTAGGTTAAGAGGTCAAAGTCCGCTTCCCG, for which the PBM binding z-score was found to be 5.61 in test [1]; 5.82 in test [2]; 6.25 in test [3]; 4.8 in [4]; 1.58 in [5]; 5.87 in test [6]. For the same sequence, the PBM binding z-score is 7.84 in test [7]; 7.23 in [8]; 5.52 in test [9]; 7.19 in [10]; 7.16 in [11]; 7.32 in [12]. The PBM binding z-score in [13] stood at 2.96; in test [14] it was 2.44; in [15], 4.58; in test [16], 5.64; in test [17], 2.31; in test [18], 6.47. Also, the PBM binding z-score in [19] was found to be 2.19; in test [20], 4.23.

Consider CATACTGGGCCATTCAGAGGTCATTGATCATATG, for which the PBM binding z-score in test [1] came out at 3.03; in test [2], 4.44; in [3], 6.31; in test [4] it was 3.86; in test [5], 0.861; in [6], 3.77. For the same sequence, the PBM binding z-score was 2.37 in test [7]; 3.13 in test [8]; 1.18 in test [9]; 2.26 in test [10]; 3.86 in [11]; 3.89 in test [12]. The PBM binding z-score in test [13] was 1.19; in test [14], 0.509; in test [15], 2.57; in test [16], 4.82; in test [17] it was 2.58; in [18] it was 4.36. The PBM binding z-score in test [19] was 0.758; in test [20], 3.14.

Take TCTAGCAGGCCAGAGGGTCACTGAAGAGGTACGG: the PBM binding z-score was 0.95 in test [1]; 1.08 in test [2]; -0.818 in test [3]; 1.01 in [4]; -1.1 in test [5]; 2.79 in test [6]. Moreover, the PBM binding z-score in test [7] stood at 1.69; in [8], 2.79; in test [9], 1.92; in test [10] it was 2.4; in [11] it was 1.24; in [12], 0.963. In addition, the PBM binding z-score was -0.7 in [13]; -1.2 in test [14]; 0.503 in test [15]; 1.53 in test [16]; -0.448 in [17]; 2.29 in test [18]. Also, the PBM binding z-score was -0.0509 in test [19] and 2.34 in test [20].

Consider CCTAGTTGGTCAGGACGTCACACACCGGATATGA, for which the PBM binding z-score in [1] is -0.0966; in test [2], 0.0885; in test [3], 0.373; in [4] it was -0.0236; in [5], 0.306; in test [6], -0.286. In addition, the PBM binding z-score in test [7] is 0.962; in [8] it was 0.0606; in test [9] it was -0.177; in test [10], 0.147; in test [11], 0.48; in [12], 0.458. The PBM binding z-score is 0.41 in [13]; 0.0179 in test [14]; 0.77 in test [15]; -0.123 in test [16]; 0.484 in test [17]; -0.000234 in test [18]. The PBM binding z-score in [19] is 1.44; in test [20], 0.721.

With CGAACTAGGTCATACAGGACAGTGAATACATTGA, the PBM binding z-score in test [1] is 3.71; in [2] it was 2.61; in [3], 0.562; in [4], 1.97; in test [5], 0.184; in [6] it was 4.67. In addition, the PBM binding z-score amounted to 7.62 in test [7]; 6.24 in test [8]; 3.84 in test [9]; 5.74 in test [10]; 8.15 in test [11]; 8.47 in [12]. In addition, the PBM binding z-score turned out to be 4.73 in test [13]; 2 in test [14]; 1.93 in [15]; 1.48 in test [16]; 0.551 in test [17]; 2 in test [18]. For the same sequence, the PBM binding z-score in [19] was found to be 0.758; in test [20] it was 3.5.
